Most compounds without a hit are left out; they make up all but 5.4% or so of the library.
APOBEC3G inh: APOBEC3G (human) deaminase inhibition; recombinant A3G, ssDNA deamination FAM/TAMRA fluorescence; actives 0.28% (n = 330,000); Q9HC16; AID 493012; inhibition, % at 20 µM;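 active means inhibition of at least 40% at 20 µM, with no more than 30% in the related APOBEC3A deaminase screen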;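 further: plate controls were DMSO wells with A3G for no effect and wells lacking A3G enzyme for full effect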
APOBEC3A inh: blocks human APOBEC3A ssDNA deamination. P31941. recombinant A3A, FAM/TAMRA ssDNA deamination fluorescence. inhibition, % at 20 µM. actives 0.41% (n = 330,000);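 active means at least 40% inhibition at 20 µM here, with at most 30% in a related deaminase screen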;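 further: plate controls were A3A with DMSO for no effect and wells lacking A3A enzyme for full effect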
PHOSPHO1 inh: blocks human PHOSPHO1 phosphatase activity. Q8TCT1. recombinant PHOSPHO1, absorbance phosphatase assay. inhibition, % at 13.3 µM. actives 1.1% (n = 290,000); in the data active means inhibition above about 60%
Target sequence (Q8TCT1 whole entry, looked up): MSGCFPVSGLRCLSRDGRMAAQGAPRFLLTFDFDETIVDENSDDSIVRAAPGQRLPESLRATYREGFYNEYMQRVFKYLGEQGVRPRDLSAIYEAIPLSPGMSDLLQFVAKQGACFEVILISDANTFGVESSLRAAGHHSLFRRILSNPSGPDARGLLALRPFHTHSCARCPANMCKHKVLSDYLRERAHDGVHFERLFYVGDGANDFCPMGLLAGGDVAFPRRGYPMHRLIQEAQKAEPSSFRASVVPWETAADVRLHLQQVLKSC
aDG glyco act: alpha-DG glycosylation activation. Pro5-aDG cells, alpha-DG glycosylation AlphaScreen (IIH6); 0% Pro5, 100% B10-LARGE cell signal. activation, % at 10 µM. actives 0.22% (n = 360,000);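 active means activation of at least 8% versus controls, or a plate z-score of at least 8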;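 further: Pro5 are CHO cells carrying HIG-tagged alpha-DG that lacks glycosylation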
ALR H2O2 inh: inhibitors of human sulfhydryl oxidase ALR; AID 485317; actives 3.8% (n = 290,000); inhibition, % (concentration not given with the values); purified ALR, DTT oxidation, H2O2 HRP-luminol luminescence; P55789;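 active means mean replicate inhibition above about 79%, with every replicate also reaching it, limit read from the data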
rCAG RNA binder: binds r(CAG) RNA repeats | r(CAG) RNA repeat, TO-PRO-1 dye displacement fluorescence | inhibition, % at 3 µM | actives 1.3% (n = 370,000) | AID 651821;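 active means inhibition above the plate cutoff, the mean of all test compounds on that plate plus 3 SD, cut at about 35% in these data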;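 further: 0% = DMSO alone and 100% = 100 µM mitoxantrone as full dye displacement; higher means more dye released from RNA so lower well fluorescence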
An asterisk follows results filed as active; x = no result given.

SMILES	APOBEC3G inh	APOBEC3A inh	PHOSPHO1 inh	aDG glyco act	ALR H2O2 inh	rCAG RNA binder
Cc1oc(-c2cccs2)nc1CS(=O)CC(=O)NCCCN1CC(C)CC(C)C1 (configuration not stated)	0.0	0.1	-1.3	0.1	98.8*	1.3
O=C(N[C@H](C(=O)N1CCC[C@H]1C(=O)NCCc1ccccc1Cl)C1CCCCC1)C1CC1	x	x	x	x	x	0.9
Cc1cc(C(=O)OCC(=O)N2CCOCC2)c(C)n1-c1ccccc1	-6.8	-6.1	x	-0.1	-13.3	1.2
C=CCn1c(C(CCCC)CC(O)COCC(C)C)n[nH]c1=S (configuration not stated)	19.2	0.2	3.5	0.1	13.9	-8.8
Nc1ccc2nc(COc3ccccc3)[nH]c2c1	-2.7	2.3	x	-0.1	91.1*	2.5
O=C(CNc1cc([N+](=O)[O-])ccc1NCCO)Nc1cccc(S(=O)(=O)N2CCCCC2)c1	-4.8	-2.6	x	-0.5	97.2*	12.4
CN(CC#CC1=CCCCC1)/C(N)=N/C(=O)OCc1ccccc1	x	x	x	x	x	0.0
COc1cccc(/C=C2\SC(N3CCCC(C)C3)=NC2=O)c1OC (configuration not stated)	-9.6	-3.5	24.1	0.3	97.2*	-1.9
Cc1ccc(S(=O)(=O)Nc2c(Cl)c(Cl)c(O)c3ccccc23)cc1	81.9*	-5.1	9.2	x	47.6	x
CC(C)CNC(=O)OCc1cn(Cc2cccc(F)c2F)nn1	x	x	x	x	x	-0.2
Cc1cc(N)ccc1N=Nc1c(C)n(C)n(-c2ccccc2)c1=O	-6.5	-6.3	-9.7	-0.1	99.4*	2.4
Cc1ccnc(NC(=O)c2ccc([N+](=O)[O-])s2)c1	-5.0	-0.7	-19.5	8.4*	-22.5	0.0
CCCCS(=O)(=O)N1C2=NC(C(=O)OCC)=C(C(=O)OCC)C3N(Cc4ccc(C#N)cc4)c4ccccc4[C@]23C[C@H]1C(=O)OC (some centres not stated)	x	x	x	x	x	12.2
NC1=C(Cl)C(=O)c2ccccc2C1=O	x	x	x	21.6*	x	5.5
Cc1ccc(C(=O)N2CCC(Oc3cccnc3)CC2)c(C)c1	x	x	x	x	x	-0.5
C=CCN1C(=O)/C(=C\c2ccc(C)cc2)N=C1SCC(=O)NCCC	-0.3	1.5	7.8	0.7	98.4*	3.0
CCCNc1c(NS(=O)(=O)c2ccc(NC(=O)CC)cc2)c(=O)oc2ccccc12	-7.8	-4.9	48.8	6.5*	-0.6	1.6
CCOc1ccc(CCNC(=O)CS(=O)Cc2nc(-c3ccc(OC)cc3)oc2C)cc1OCC (configuration not stated)	11.2	0.7	18.5	0.8	99.5*	-3.1
Cc1cccc(C2c3[nH]c4ccccc4c3CCN2C(=O)c2cc(C(C)C)nc(N)n2)n1 (configuration not stated)	-4.7	-2.1	68.4*	0.1	x	-2.9
C(=N\Nc1ccccn1)/c1ccc2c(c1)OCCO2	-5.7	-0.2	2.2	-0.4	98.4*	-1.5
C=CCN1C(=O)[C@@H](CC(=O)NCCCN2CCCC2=O)[C@]2(C(=O)OCC)CCCCC/C=C/12	x	x	x	x	x	0.8
CCCC(=O)Nc1nc2ccc(S(N)(=O)=O)cc2s1	12.0	5.2	-3.4	0.8	98.8*	2.9
C=CCOC/C=C/C#CCN(Cc1ccc(OC)cc1OC)C(=O)Nc1ccccc1	x	x	x	x	x	-0.8
CCn1cc(SCC(=O)NCC2CCCO2)c2ccccc21 (configuration not stated)	3.5	4.1	8.5	-0.2	98.2*	-1.0
CCOC(=O)C1C(=O)NC(c2ccccc2)=NC1c1ccccc1 (configuration not stated)	-3.6	-1.7	12.2	0.2	-32.9	2.2
CC1Cc2ccccc2N1C(=O)CSc1nn2c(=O)c(C(C)(C)C)nnc2s1 (configuration not stated)	-16.9	-7.6	27.5	-0.1	x	-3.0
CCNC(=S)NNC(=O)Nc1ccccc1	-1.8	1.7	78.9*	0.0	5.9	x
Cc1ccc(C2C3CSCC=C3C(C#N)=C(N)C2(C#N)C#N)cc1 (configuration not stated)	-5.2	-3.6	-3.4	-0.3	93.4*	14.3
Cc1cc(C)c(/C=C(\C#N)S(=O)(=O)c2ccccc2)[nH]1	-2.5	3.3	43.0	0.0	x	-3.1
